# Source: PubChem BioAssay (NCATS)
# Inconclusive results are not listed. Active and inactive are the calls of the source. Unless noted, the call rests on the fitted dose curve; in most records, active means well fitted curve in the direction sought with a large enough effect; inconclusive means small, poorly fitted or top-dose-only effect, or another doubt; inactive means no such curve, though single readings can be large; an effect the other way counts as inactive or inconclusive.
# Key:
# [1] = target: Lysosomal acid glucosylceramidase (Homo sapiens) (UniProt P04062); assay: Glucocerebrosidase-p2 (AID 348; in the data active means potency below about 10 µM; further: potency means the concentration at half of the fitted maximal effect); conditions: purified GBA, blue fluorogenic substrate, 40 min
# Outline: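 Compounds titrated from 0.6 nM upwards against 0.2 nM enzyme in pH 5.9 citric acid/KH2PO4, taurocholate, tween-20; blue fluorogenic substrate 80 uM, 40 min room temperature, stopped and read Ex 365/Em 440 for AC50.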
# [2] = AP1 Signaling Pathway (AID 357; active means well fitted curve in either direction with a large enough effect, not every such curve was filed as active;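 further: ME-180 reporter cells stimulated with EGF at its EC50 level; on the % scale 0 is the no-effect control and ±100 the full control effect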); conditions: ME-180 AP-1-bla reporter, EGF-induced, beta-lactamase ratio, 5 h; at 7.69 µM (top of the series) unless noted
# Outline: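 In this screen, ME-180 cells in Opti-MEM with 0.5% dialyzed FBS received EC50 EGF and compound titrations for 5 h. AP-1 reporter beta-lactamase was detected via CCF4 ratio, giving AC50 for positive and negative modulators.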
# [3] = target: Cytochrome P450 1A2 (Homo sapiens) (UniProt P05177); assay: p450-cyp1a2 (AID 410; calls by dose curve; further: potency means the concentration at half of the fitted maximal effect); conditions: recombinant CYP1A2, luciferin-ME demethylation, luminescence; series mostly up to 57 µM
# Outline: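 Human CYP1A2 (20nM) demethylated Luciferin-ME at its Km (100uM) in 100mM KPO4. After 10 min compound preincubation, NADPH regeneration ran the reaction 60 min at room temperature. Luciferin was read by luminescence, normalized to 57 uM furafylline.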
# [4] = NFAT Signaling Pathway (AID 444; active means well fitted curve in either direction with a large enough effect, not every such curve was filed as active;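 further: carbachol stimulus at about its EC50 of 1 µM final; on the % scale 0 is the no-effect control and ±100 the full control effect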); conditions: Jurkat NFAT-bla M1, carbachol, beta-lactamase ratio, 5 h; at 7.69 µM (top of the series) unless noted
# Outline: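 Read-out: CCF4 FRET ratio (460 nm/530 nm) after 1 h RT dye loading, used for %activity and AC50 from titration series. Cells: Jurkat NFAT-β-lactamase/M1 line, treated with compound plus 1 uM carbachol for 5 h, 37 °C.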
# [5] = Stat Signaling Pathway (AID 446; active means well fitted curve in either direction with a large enough effect, not every such curve was filed as active;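 further: ME-180 cervical cancer cells given 40 pM IL-6 alongside compound; SIE-controlled beta-lactamase reporter measured as 460/530 nm FRET emission ratio; on the % scale 0 is the no-effect control and ±100 the full control effect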); conditions: ME-180 SIE beta-lactamase reporter, IL-6 stimulated, 5 h; at 7.69 µM (top of the series) unless noted
# Outline: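 Screening format detects activators and inhibitors alike: ME-180 SIE-bla cells stimulated at 40 pM IL-6 for 5 hrs with compound, then dual-emission beta-lactamase read at 405 nm excitation.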
# [6] = target: Glucocorticoid receptor (Homo sapiens) (UniProt P04150); assay: GR-GFP Redistribution (AID 450;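 active means compounds whose dose series gives a full or clear partial fitted curve of increased nuclear translocation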; further: potency means the concentration at half of the fitted maximal effect); conditions: U2OS GR-GFP nuclear translocation, laser cytometry, 2 h
# [7] = target: Glucocorticoid receptor (Homo sapiens) (UniProt P04150); assay: GR-EFC Redistribution (AID 451; calls by dose curve; further: potency means the concentration at half of the fitted maximal effect); conditions: CHO-K1 GR-EFC translocation, beta-gal luminescence, 2 h
# Outline: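 Translocation of GR-ED fusion to nuclear EA restores b-gal, read by luminescence after 1 h room-temperature detection. Engineered CHO-K1 biosensor cells, 1,000/well, exposed 2 h at 37 C to titrations up to 46 uM final.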
# [8] = target: 3',5'-cyclic-AMP phosphodiesterase 4B (Homo sapiens) (UniProt Q07343); assay: qHTS Assay for Inhibitors of PDE-IV (AID 607; active means well fitted activation curve with a large enough effect in the main read-out, with a control signal flat, not every such curve was filed as active; further: % of control where 0% means no effect); conditions: HEK293 ACTOne CNG channel cells, membrane potential fluorescence; series mostly up to 22.9 µM
# Outline: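 The readout is membrane depolarisation from a cAMP-sensing CNG channel, detected with a potential dye at ex 535/em 590. Cells were HEK293-derived (endogenous PDE-IV) at 1000 cells/well, titrated up to 22.9 uM final.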
# [9] = qHTS Assay for Lipid Storage Modulators (AID 1519; calls by dose curve); conditions: Drosophila S3 cells, BODIPY lipid droplet/cell ratio, laser cytometry, cells loaded with oleic acid; for activity change, negative = inhibition: at 57.5 µM (top of the series)
# Outline: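 Cells seeded at 5,000 per well were treated with compounds over a concentration series and loaded with oleic acid (400 uM, as added). Lipid droplet fluorescence (488 nm excitation, 500-530 nm channel) was read by laser-scanning cytometry and normalized to 20 uM Triacsin C.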
# [10] = target: Dual specificity protein kinase CLK4 (Homo sapiens) (UniProt Q9HAZ1); assay: qHTS Assay for Inhibitors of CDC-like Kinase 4 (Kinase-Glo Assay) (AID 1770); conditions: recombinant Clk4, Kinase-Glo ATP depletion luminescence; series mostly up to 66.7 µM; further: nearly all actives have a fitted effect of over 65% in size; further: potency means the concentration at half of the fitted maximal effect
# Outline: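 Recombinant human Clk4 (25 nM) phosphorylated RS repeat peptide (100 uM) with 1 uM ATP in Tris pH 7.5/MgCl2/EGTA/DTT/Triton buffer for 4.5 h at room temperature. Residual ATP was quantified by Kinase-Glo luciferase luminescence.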
# [11] = target: Dual specificity protein kinase CLK4 (Homo sapiens) (UniProt Q9HAZ1); assay: qHTS Assay for Inhibitors of CDC-like Kinase 4 (ADP-Glo Assay) (AID 1771); conditions: recombinant CLK4, ADP-Glo luminescence; series mostly up to 80 µM; further: nearly all actives have a fitted effect of over 70% in size; further: potency means the concentration at half of the fitted maximal effect
# Outline: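 Clk4 (25 nM) was incubated 1 hr at room temperature with 100 uM RS repeat peptide and 1 uM ATP in buffer with 2 mM MgCl2, 0.5 mM EGTA, 2.5 mM DTT. ADP formed was quantified by ADP-Glo luminescence.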
# [12] = target: Dual specificity protein kinase CLK4 (Homo sapiens) (UniProt Q9HAZ1); assay: qHTS Assay for Inhibitors of CDC-like Kinase 4 (ADP-FP Assay) (AID 1795); conditions: Transcreener ADP fluorescence polarization; series mostly up to 50 µM; further: nearly all actives have a fitted effect of over 60% in size; further: potency means the concentration at half of the fitted maximal effect
# Outline: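 Recombinant human Clk4 (6.25 nM) phosphorylated RS repeat peptide (100 uM) with 1 uM ATP in Tris pH 7.5/MgCl2/EGTA/DTT/Triton buffer for one hour. ADP was quantified by Transcreener competitive fluorescence polarization against an ADP calibration curve.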
# [13] = target: Ubiquitin carboxyl-terminal hydrolase 1 (Homo sapiens) (UniProt O94782); assay: Inhibitors of USP1/UAF1: Pilot qHTS (AID 504865); conditions: purified USP1/UAF1, Ub-rhodamine cleavage fluorescence; series mostly up to 54.9 µM;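 further: rhodamine fluorescence freed from ubiquitin-rhodamine substrate followed over time; top concentration of the series differs between compounds; on the % scale 0 is the no-effect control and ±100 the full control effect; nearly all actives have a fitted effect of over 35% in size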
# Outline: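 USP1/UAF1 complex (1nM) preincubated with compound 15 min at room temperature, then Ub-Rho substrate (150nM final) added. Fluorescence read kinetically at 480/540 nm, 6 reads every 60 seconds. Buffer: 50mM HEPES pH 7.8, 0.5mM EDTA, 0.1 mg/ml BSA, 1mM TCEP, 0.01% Tween-20.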
# [14] = Primary qHTS for small molecule stabilizers of the endoplasmic reticulum resident proteome: Secreted ER Calcium Modulated Protein (SERCaMP) assay (AID 1508630); conditions: SH-SY5Y GLuc-SERCaMP (Gaussia luciferase released on ER calcium loss) secretion, thapsigargin, luminescence; series mostly up to 38.4 µM; further: on the % scale 0 is the no-effect control and ±100 the full control effect
# Outline: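 GLuc-SERCaMP-expressing SH-SY5Y cells, pretreated 16 h with compound, are challenged with thapsigargin to empty ER calcium stores; after 4 h, coelenterazine is added directly to the medium and luminescence is imaged.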
# [15] = target: Mitogen-activated protein kinase 10 (Mus musculus) (UniProt Q61831); assay: JNK3 AlphaScreen Assay (AID 530; active means well fitted curve in either direction with a large enough effect, not every such curve was filed as active); conditions: JNK3 lysate, c-Jun phosphorylation; series mostly up to 57.1 µM
# Outline: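 Room-temperature AlphaScreen kinase assay; pre-activated HepG2 lysate as JNK3 source, biotin-GST-cJun(1-79) substrate, 10 uM ATP, compound 15 min preincubation.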
# [16] = target: Cytochrome P450 2C9 (Homo sapiens) (UniProt P11712); assay: qHTS Assay for Inhibitors and Substrates of Cytochrome P450 2C9 (AID 883); conditions: recombinant CYP2C9, luciferin-H luminescence, 60 min; series mostly up to 57.1 µM; further: on the % scale 0 is the no-effect control and ±100 the full control effect; nearly all actives have a fitted effect of over 60% in size
# Outline: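 Inhibition of CYP2C9 is scored as loss of luminescence, with 57uM sulphaphenazole defining 100% inhibition. Substrate Luciferin-H is used at 100uM, equal to its KM; enzyme at 10nM in 25mM KPO4, 60 min at 37C with NADPH regeneration.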
# [17] = target: Cytochrome P450 3A4 (Homo sapiens) (UniProt P08684); assay: qHTS Assay for Inhibitors and Substrates of Cytochrome P450 3A4 (AID 884); conditions: recombinant CYP3A4, Luciferin-PPXE luminescence; series mostly up to 57.1 µM; further: on the % scale 0 is the no-effect control and ±100 the full control effect; nearly all actives have a fitted effect of over 50% in size
# Outline: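 20 nM human CYP3A4 with 25 uM Luciferin-PPXE (at KM) in 200 mM KPO4, preincubated 10 min with compound; NADPH regeneration started a 60 min RT reaction. Luciferin detected by luminescence, normalized to 57 uM ketoconazole as full inhibition.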
# [18] = target: Cytochrome P450 2C19 (Homo sapiens) (UniProt P33261); assay: qHTS Assay for Inhibitors and Substrates of Cytochrome P450 2C19 (AID 899); conditions: recombinant CYP2C19, luciferin-H EGE luminescence; series mostly up to 57.1 µM; further: potency means the concentration at half of the fitted maximal effect; nearly all actives have a fitted effect of over 60% in size
# Outline: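 5nM enzyme + 10uM Luciferin-H EGE (=KM), 50mM KPO4; cpd pin-transferred, 10 min 37C; NADPH regen, 60 min 37C; stopped w/ luciferin detection reagent, 20 min; luminescence. Normalized to 57uM ketoconazole (AC100).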
# [19] = qHTS Assay for Identification of Small Molecule Agonists for Hypoxia Response Element Signaling Pathway (AID 914; active means well fitted activation curve with a large enough effect in the signal ratio, with a control signal flat, not every such curve was filed as active; the % refers to the signal ratio; further: potency means the concentration at half of the fitted maximal effect; on activation: % of control where 0% means no effect); conditions: ME-180 (cervical carcinoma) HRE-bla reporter, beta-lactamase ratio, CoCl2, 17 h; activation: stronger effect = higher value
# Outline: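 Positive modulation of EC50 CoCl2-induced hypoxia response element signaling is measured in ME-180 cells with a beta-lactamase reporter. Compounds are titrated, incubation runs 17 hours, and %Activity derives from the blue/green ratio.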
# [20] = target: Cytochrome P450 3A4 (Homo sapiens) (UniProt P08684); assay: qHTS Assay for Activators of Cytochrome P450 3A4 (AID 885); conditions: recombinant CYP3A4, Luciferin-PPXE luminescence, 60 min; series mostly up to 57.1 µM; further: nearly all actives have a fitted effect of over 65% in size
# Outline: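 Steps: enzyme/substrate mix dispensed; compound added, 10 min RT; NADPH regeneration solution added, 60 min RT; luciferin detection buffer stops reaction; 20 min later luminescence measured.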
# [21] = measured here: cell count channel max response
# [22] = measured here: lipid channel max response
# Chain of Dual specificity protein kinase CLK4 (Homo sapiens) (Q9HAZ1 whole entry, looked up): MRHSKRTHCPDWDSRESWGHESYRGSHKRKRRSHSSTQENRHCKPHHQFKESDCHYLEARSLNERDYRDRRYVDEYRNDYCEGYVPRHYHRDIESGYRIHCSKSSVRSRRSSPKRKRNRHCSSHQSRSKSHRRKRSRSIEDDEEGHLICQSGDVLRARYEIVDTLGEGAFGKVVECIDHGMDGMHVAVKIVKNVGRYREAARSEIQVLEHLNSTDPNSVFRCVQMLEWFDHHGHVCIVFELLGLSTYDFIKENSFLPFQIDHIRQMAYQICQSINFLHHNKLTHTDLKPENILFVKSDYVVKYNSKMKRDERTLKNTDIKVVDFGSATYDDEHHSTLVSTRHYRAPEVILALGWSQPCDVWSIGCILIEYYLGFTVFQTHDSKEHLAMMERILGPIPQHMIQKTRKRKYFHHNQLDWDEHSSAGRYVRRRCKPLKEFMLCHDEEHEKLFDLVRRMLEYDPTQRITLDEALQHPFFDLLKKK
# Chain of Cytochrome P450 1A2 (Homo sapiens) (P05177 whole entry, looked up): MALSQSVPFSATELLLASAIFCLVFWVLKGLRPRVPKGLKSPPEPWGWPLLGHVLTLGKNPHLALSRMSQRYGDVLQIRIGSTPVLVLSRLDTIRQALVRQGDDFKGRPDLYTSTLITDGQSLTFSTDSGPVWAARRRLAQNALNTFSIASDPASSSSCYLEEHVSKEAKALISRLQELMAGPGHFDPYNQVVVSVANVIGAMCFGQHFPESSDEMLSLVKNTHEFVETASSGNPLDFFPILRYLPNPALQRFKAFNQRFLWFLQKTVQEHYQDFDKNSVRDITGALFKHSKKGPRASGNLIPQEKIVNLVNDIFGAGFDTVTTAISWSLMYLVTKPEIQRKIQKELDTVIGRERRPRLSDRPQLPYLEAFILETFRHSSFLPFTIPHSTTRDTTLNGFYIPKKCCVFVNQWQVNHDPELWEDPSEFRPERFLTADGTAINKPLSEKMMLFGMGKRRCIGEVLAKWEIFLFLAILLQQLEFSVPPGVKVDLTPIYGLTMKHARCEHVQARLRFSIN
# Chain of Cytochrome P450 3A4 (Homo sapiens) (P08684 whole entry, looked up): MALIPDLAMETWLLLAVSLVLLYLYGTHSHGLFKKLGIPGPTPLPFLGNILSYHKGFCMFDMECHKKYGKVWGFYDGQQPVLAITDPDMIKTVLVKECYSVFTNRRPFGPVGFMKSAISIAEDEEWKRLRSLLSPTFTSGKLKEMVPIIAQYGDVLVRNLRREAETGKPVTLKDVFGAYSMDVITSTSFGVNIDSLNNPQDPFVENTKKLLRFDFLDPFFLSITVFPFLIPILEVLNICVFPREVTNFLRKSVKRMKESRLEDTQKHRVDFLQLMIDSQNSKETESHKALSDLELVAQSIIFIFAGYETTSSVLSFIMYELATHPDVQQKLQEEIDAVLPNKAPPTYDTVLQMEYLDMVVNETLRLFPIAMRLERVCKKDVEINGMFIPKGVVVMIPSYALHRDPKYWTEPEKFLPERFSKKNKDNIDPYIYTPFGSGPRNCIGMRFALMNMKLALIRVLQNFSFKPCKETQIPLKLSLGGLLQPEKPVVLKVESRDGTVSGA
# Chain of Lysosomal acid glucosylceramidase (Homo sapiens) (P04062 whole entry, looked up): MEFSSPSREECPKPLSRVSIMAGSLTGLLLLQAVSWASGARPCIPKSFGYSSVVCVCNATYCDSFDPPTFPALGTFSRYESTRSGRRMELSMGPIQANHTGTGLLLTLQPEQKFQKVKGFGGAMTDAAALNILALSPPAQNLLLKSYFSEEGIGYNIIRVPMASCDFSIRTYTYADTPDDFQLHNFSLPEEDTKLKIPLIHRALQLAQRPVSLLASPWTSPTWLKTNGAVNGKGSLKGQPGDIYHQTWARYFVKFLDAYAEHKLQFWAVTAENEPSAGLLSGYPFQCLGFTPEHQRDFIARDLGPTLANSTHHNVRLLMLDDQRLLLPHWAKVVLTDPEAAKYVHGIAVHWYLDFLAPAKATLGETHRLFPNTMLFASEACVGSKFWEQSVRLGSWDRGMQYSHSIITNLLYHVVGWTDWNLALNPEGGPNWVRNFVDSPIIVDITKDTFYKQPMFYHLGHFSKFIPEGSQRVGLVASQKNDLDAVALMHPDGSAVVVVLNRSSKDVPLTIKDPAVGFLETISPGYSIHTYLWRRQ
# Chain of Ubiquitin carboxyl-terminal hydrolase 1 (Homo sapiens) (O94782 whole entry, looked up): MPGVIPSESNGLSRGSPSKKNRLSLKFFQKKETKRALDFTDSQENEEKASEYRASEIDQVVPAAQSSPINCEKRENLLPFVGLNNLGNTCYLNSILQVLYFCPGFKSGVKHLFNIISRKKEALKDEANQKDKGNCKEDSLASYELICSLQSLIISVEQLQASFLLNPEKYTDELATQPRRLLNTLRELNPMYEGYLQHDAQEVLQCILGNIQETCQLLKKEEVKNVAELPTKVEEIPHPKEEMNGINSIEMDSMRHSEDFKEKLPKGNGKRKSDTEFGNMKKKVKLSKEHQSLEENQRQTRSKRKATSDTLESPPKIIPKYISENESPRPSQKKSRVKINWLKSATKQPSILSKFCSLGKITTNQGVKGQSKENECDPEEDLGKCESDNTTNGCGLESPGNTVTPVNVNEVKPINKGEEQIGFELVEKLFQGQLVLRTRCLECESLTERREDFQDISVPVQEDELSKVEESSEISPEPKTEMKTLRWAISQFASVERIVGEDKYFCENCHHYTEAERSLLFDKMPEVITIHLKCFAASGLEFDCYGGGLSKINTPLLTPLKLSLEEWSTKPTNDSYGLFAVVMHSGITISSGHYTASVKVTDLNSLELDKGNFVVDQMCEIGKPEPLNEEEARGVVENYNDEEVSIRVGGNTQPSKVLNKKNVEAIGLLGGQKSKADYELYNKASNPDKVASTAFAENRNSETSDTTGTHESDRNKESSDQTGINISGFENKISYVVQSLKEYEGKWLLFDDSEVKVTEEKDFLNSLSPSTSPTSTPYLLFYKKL
# Chain of Glucocorticoid receptor (Homo sapiens) (P04150 whole entry, looked up, the tested form may be a part): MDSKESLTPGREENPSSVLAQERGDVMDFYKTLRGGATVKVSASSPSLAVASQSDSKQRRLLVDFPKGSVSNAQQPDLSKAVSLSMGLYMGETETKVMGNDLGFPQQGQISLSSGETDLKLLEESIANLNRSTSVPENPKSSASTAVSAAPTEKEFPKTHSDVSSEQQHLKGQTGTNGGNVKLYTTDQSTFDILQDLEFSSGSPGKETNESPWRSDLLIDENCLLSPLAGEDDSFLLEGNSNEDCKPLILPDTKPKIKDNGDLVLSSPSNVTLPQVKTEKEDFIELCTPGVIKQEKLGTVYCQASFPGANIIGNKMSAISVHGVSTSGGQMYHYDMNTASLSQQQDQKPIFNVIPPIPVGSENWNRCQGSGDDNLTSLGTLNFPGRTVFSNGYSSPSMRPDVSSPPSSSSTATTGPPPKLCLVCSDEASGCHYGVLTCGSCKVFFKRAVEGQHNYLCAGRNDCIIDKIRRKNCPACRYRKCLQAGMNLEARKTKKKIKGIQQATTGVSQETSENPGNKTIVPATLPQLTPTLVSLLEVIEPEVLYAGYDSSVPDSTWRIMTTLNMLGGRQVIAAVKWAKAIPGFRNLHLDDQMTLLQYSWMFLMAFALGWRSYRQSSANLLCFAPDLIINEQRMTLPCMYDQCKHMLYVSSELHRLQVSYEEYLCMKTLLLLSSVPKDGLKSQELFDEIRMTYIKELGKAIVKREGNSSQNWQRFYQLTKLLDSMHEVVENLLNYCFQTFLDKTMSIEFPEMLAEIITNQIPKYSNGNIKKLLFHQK
# Chain of 3',5'-cyclic-AMP phosphodiesterase 4B (Homo sapiens) (Q07343 whole entry, looked up): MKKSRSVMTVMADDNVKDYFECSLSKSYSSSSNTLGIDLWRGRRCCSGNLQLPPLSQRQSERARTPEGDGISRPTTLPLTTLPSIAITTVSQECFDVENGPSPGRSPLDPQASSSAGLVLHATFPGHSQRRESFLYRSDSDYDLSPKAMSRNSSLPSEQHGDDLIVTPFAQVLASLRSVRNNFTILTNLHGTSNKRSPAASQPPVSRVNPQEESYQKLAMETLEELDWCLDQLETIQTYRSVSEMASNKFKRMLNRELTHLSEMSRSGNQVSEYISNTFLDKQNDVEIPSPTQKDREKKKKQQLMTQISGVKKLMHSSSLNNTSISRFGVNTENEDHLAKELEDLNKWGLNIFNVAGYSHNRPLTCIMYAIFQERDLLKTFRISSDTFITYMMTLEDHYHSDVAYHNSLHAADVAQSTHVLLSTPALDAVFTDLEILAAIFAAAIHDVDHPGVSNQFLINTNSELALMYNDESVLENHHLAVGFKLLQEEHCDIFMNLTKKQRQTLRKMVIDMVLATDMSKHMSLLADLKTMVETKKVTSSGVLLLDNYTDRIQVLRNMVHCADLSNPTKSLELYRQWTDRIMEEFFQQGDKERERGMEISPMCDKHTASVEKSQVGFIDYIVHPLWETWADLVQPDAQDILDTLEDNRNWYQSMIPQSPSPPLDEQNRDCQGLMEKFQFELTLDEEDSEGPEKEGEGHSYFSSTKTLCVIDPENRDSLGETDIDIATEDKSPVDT
# Chain of Cytochrome P450 2C19 (Homo sapiens) (P33261 whole entry, looked up): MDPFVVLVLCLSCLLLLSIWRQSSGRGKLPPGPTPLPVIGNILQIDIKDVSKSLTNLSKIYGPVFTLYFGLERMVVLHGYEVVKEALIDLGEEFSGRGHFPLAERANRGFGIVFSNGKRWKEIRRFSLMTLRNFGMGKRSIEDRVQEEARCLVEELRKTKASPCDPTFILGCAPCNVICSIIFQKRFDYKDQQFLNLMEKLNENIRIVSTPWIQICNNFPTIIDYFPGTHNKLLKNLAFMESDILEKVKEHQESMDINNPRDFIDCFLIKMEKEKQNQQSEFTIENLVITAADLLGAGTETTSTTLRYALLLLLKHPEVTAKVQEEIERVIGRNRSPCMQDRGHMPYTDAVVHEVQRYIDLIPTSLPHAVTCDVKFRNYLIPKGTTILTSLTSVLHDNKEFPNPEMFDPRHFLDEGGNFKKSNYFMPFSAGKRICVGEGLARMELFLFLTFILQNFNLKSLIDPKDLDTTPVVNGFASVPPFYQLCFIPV
compound,measurement,setting,value
CN(C)c1ncc2nc(-c3cc(F)cc(F)c3)c(=O)n(C[C@H]3CCCO3)c2n1,Potency,[1],> 11.4 µM (inactive)
same,"activity change, negative = inhibition",[2],19.6% (inactive)
same,Potency,[3],0.0794 µM (active)
same,"activity change, negative = inhibition",[4],9.35% (inactive)
same,"activity, negative = inhibition",[5],29.3% (inactive)
same,Potency,[6],> 9.22 µM (inactive)
same,Potency,[7],> 46 µM (inactive)
same,Potency,[8],inactive
same,"activity change, negative = inhibition",[9],7.12% (inactive)
same,max response,[9]; [21],15.3%
same,max response,[9]; [22],23.7%
same,Potency,[10],inactive
same,Potency,[11],inactive
same,Potency,[12],inactive
same,Potency,[13],inactive
same,Potency,[14],inactive
c1ccc(Nc2cc(-c3ccoc3)ncn2)cc1,Potency,[1],> 11.4 µM (inactive)
same,"activity change, negative = inhibition",[2],-8.62% (inactive)
same,Potency,[3],15.8 µM (active)
same,"activity change, negative = inhibition",[4],-0.633% (inactive)
same,"activity, negative = inhibition",[5],-2.05% (inactive)
same,Potency,[7],> 46 µM (inactive)
same,outcome,[15],inactive
same,Potency,[8],inactive
same,"activity change, negative = inhibition",[16],-13.3% [at 2.29 µM] (inactive)
same,Potency,[17],inactive
same,Potency,[18],7.94 µM (active)
same,activation,[19],-8.49% (inactive)
same,"activity change, negative = inhibition",[9],8.08% (inactive)
same,max response,[9]; [21],15%
same,max response,[9]; [22],22%
same,Potency,[10],inactive
same,Potency,[11],inactive
same,Potency,[12],inactive
same,Potency,[14],inactive
CN(C)c1ncc2nc(-c3ccccc3)c(=O)n(-c3ccccc3)c2n1,Potency,[1],> 11.4 µM (inactive)
same,"activity change, negative = inhibition",[2],15.6% (inactive)
same,Potency,[3],0.398 µM (active)
same,"activity change, negative = inhibition",[4],23.9% (inactive)
same,Potency,[6],> 9.22 µM (inactive)
same,Potency,[7],> 46 µM (inactive)
same,outcome,[15],inactive
same,Potency,[19],0.631 µM (active)
same,"activity change, negative = inhibition",[9],-3.18% (inactive)
same,max response,[9]; [21],22.5%
same,max response,[9]; [22],15.8%
same,Potency,[10],inactive
same,Potency,[11],inactive
same,Potency,[12],inactive
same,Potency,[13],inactive
same,Potency,[14],inactive
CN1CCN(c2ncc3nc(CCc4ccccc4)c(=O)n(C4CC4)c3n2)CC1,Potency,[1],> 11.4 µM (inactive)
same,"activity change, negative = inhibition",[2],10.3% (inactive)
same,Potency,[3],12.6 µM (active)
same,"activity change, negative = inhibition",[4],15.1% (inactive)
same,"activity, negative = inhibition",[5],-7.8% (inactive)
same,Potency,[7],> 46 µM (inactive)
same,outcome,[15],inactive
same,Potency,[8],inactive
same,Potency,[20],inactive
same,activation,[19],-5.15% (inactive)
same,"activity change, negative = inhibition",[9],1.8% (inactive)
same,max response,[9]; [21],15.9%
same,max response,[9]; [22],14.9%
same,Potency,[10],inactive
same,Potency,[11],inactive
same,Potency,[12],inactive
same,Potency,[13],inactive
same,Potency,[14],inactive
O=c1cnc2cnc(Nc3ccccc3)nc2n1C1CC1,Potency,[1],> 11.4 µM (inactive)
same,"activity change, negative = inhibition",[2],-23.3% (inactive)
same,Potency,[3],0.631 µM (active)
same,"activity change, negative = inhibition",[4],-2.7% (inactive)
same,"activity, negative = inhibition",[5],-21.3% (inactive)
same,Potency,[6],> 9.22 µM (inactive)
same,Potency,[7],> 46 µM (inactive)
same,Potency,[20],inactive
same,"activity change, negative = inhibition",[9],-0.874% (inactive)
same,max response,[9]; [21],4.87%
same,max response,[9]; [22],2.12%
same,Potency,[10],2 µM (active)
same,Potency,[11],2.51 µM (active)
same,Potency,[12],1.58 µM (active)
same,Potency,[13],inactive
same,Potency,[14],inactive
